Shown are actives, neighbours in structure and some others; about 0.92% of the full set was active somewhere.
LmPK inh – qHTS Assay for Inhibitors of Leishmania Mexicana Pyruvate Kinase (LmPK); Q27686; purified LmPK, Kinase-Glo ATP luminescence, 1 h; Potency, µM (highest dose often 57.5 µM), for inactives: at the top dose activity change, negative = inhibition, usual class: inhibitors; hit rate 0.37% among 290,000; AID 1721, 2009; also: potency is read from the fitted curve at half-maximal effect; % is scaled to controls: 0 for no effect and ±100 for the full control effect
Target sequence (Q27686 whole entry, looked up): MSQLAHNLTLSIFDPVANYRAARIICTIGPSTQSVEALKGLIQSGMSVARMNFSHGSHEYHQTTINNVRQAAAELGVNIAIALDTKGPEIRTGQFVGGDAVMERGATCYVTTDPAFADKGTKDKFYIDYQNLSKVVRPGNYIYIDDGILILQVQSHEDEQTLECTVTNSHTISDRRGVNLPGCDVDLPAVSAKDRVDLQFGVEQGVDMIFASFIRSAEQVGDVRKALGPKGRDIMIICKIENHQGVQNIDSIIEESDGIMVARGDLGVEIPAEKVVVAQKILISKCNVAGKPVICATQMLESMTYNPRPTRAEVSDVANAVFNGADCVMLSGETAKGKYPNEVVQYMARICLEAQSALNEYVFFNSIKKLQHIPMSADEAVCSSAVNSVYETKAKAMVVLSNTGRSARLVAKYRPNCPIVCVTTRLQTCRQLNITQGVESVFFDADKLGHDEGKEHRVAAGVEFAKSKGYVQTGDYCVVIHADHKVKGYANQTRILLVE
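qHTS format; LmPK 0.1 nM; substrates PEP 0.5 mM and ADP 0.1 mM. One-hour room-temperature incubation, then coupled luciferase luminescence; 0.5 nM enzyme wells mark activation.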
TbPYK inhibitor – qHTS of Trypanosoma Brucei Inhibitors; pyruvate kinase (Trypanosoma brucei), Q57TT1; TbPYK enzyme, Kinase-Glo Plus ATP luminescence, 45 min; Potency, µM (highest dose often 76.8 µM), for the others: at the highest dose activity, negative = inhibition, actives largely listed as inhibitors; hit rate 0.12% among 410,000; AID 624173, 2012; also: potency is read from the fitted curve at half-maximal effect; % is scaled to controls: 0 for no effect and ±100 for the full control effect; nearly all actives have a fitted effect of over 50% in size
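Quantitative HTS: titrated library compounds versus trypanosomal pyruvate kinase in TEA buffer (pH 7.2) containing KCl, MgCl2, BSA and Tween-20. Reactions were initiated with ADP, 130 uM final. Kinase-Glo Plus luminescence was read after 45 min at RT.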
NS1 inh – qHTS Assay for Inhibitors of Influenza NS1 Protein Function | Potency, µM (highest dose often 46.1 µM), inactives show at the top dose activity, positive = more growth | hit rate 0.4% among 270,000 | AID 2326, 2010; calls by dose curve; also: potency is read from the fitted curve at half-maximal effect; actives are rising curves; nearly all actives have a fitted effect of over 50% in size
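Compounds were scored for reversing the slow growth caused by influenza A NS1 in S. cerevisiae, measured by optical density at 600 nm. Assay medium contained 2% galactose at pH 6.0; NS1-free yeast of the same strain were the positive control.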
AMA1-RON2 inh – qHTS for Inhibitors of AMA1-RON; Towards Development of Antimalarial Drug Lead: Primary Screen; Plasmodium falciparum AMA1 (3D7) - RON2 peptide interaction; AlphaScreen AMA1-biotinylated RON2 peptide binding; Potency, µM (top dose mostly 58.2 µM), for inactives: at the highest dose activity change, negative = inhibition, hits mostly inhibitors; hit rate 0.2% among 360,000; AID 720542, 2013;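 also: potency is read from the fitted curve at half-maximal effect; 0% = vehicle wells and -100% = peptide control; nearly all actives have a fitted effect of over 45% in size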
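AMA1 (3D7) with his tag at 25 nM final met compounds first, then biotinylated RON2 peptide at 25 nM; detection used donor plus acceptor beads, 10 µg/mL apiece, read by AlphaScreen after 30 min at room temperature.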
RE007 growth inh – qHTS Assay for Inhibitors of the HIV-1 protein Vpr | S. pombe RE007 Vpr strain, BacTiter-Glo ATP luminescence, 24 h | Potency, µM (titrated, usually from 92.2 µM), for inactives: at the top dose activity change, negative = less growth, hits mostly inhibitors | hit rate 0.21% among 360,000 | AID 651644, 2012; active = well fitted falling curve with a large enough effect; inconclusive = small, poorly fitted or top-dose-only effect; inactive = no such curve, though single readings can be large or run the other way; also: potency is read from the fitted curve at half-maximal effect; % is scaled to controls: 0 for no effect and ±100 for the full control effect; nearly all actives have a fitted effect of over 50% in size
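Fission yeast RE007 carrying one integrated HIV-1 vpr copy, seeded at OD 0.01 in PMG+AL medium with 23 nL pinned compound. Grown 24 h at 30 degrees; viability read by BacTiter-Glo luminescence after 5 min.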
NS1 inh valid – Assay for Inhibitors of Influenza NS1 Protein Function: Hit Validation; shares compounds with NS1 inh; influenza NS1 function cell assay, 15-point titration; 1,400 tested, under 10 active; activity change, negative = inhibition, % at 32.9 µM; calls by dose curve; also: 0% is about no effect
Flu PR8 replic – Assay for Inhibitors of Influenza NS1 Protein Function: Influenza virus replication assay in MDCK cells infected with virus A/PR/8/34; virus titer (log TCID50), log10 TCID50 at 5 µM; hit rate 30% among 95; MDCK infected influenza A/PR/8/34, virus titer TCID50; active compounds read low; shares compounds with NS1 inh; call rule not given here
* = called active by the depositor; ? = inconclusive; / = no result given; [ ] = remark or other dose. Unless noted, calls follow the shape of the dose curve; as a rule, active = well fitted curve in the direction sought with a large enough effect; inconclusive = small, poorly fitted or top-dose-only effect, or another doubt; inactive = no such curve, though single readings can be large; an effect the other way counts as inactive or inconclusive.

SMILES	LmPK inh	TbPYK inhibitor	NS1 inh	AMA1-RON2 inh	RE007 growth inh	NS1 inh valid	others
COc1ccc(N=C2S/C(=C\c3cc(C)n(C)c3C)C(=O)N2CC(C)C)cc1	2.1%	-9.1%	7.08µM*	2.8%	11.9%	7.5
CC1(C)Cc2c(c(N3CCOCC3)nc3sc(-c4ccc(C(=O)O)o4)c(N)c23)CO1	4.2%	-7.9%	?	-5.5%	1.3%	11.8
Cc1onc(-c2ccccc2Cl)c1C(=O)N(Cc1nc(-c2ccccc2)no1)C1CCCCC1	2.7%	0.1%	10µM*	-7.4%	-9.1%	-22.9
COc1cccc(CNC(=O)CN2C(=O)N(c3ccc(C)cc3C)S(=O)(=O)c3ccccc32)c1OC	/	-6.6%	/	/	/	/
COc1ccc(CCN(Cc2nc3ccccc3c(=O)[nH]2)C(=O)c2ccco2)cc1OC	-2.3%	-2.2%	8.91µM*	4.0%	3.7%	11.0
O=C(O)C[SH+]CC(=O)O.O=C(O)C[SH+]CC(=O)O.[Cu]	/	/	-2.6%	/	/	/
COC(=O)c1c(NC(=S)Nc2cc(OC)c(Cl)cc2OC)sc2c1CCCCC2	1.7%	1.1%	11.2µM*	8.8%	5.9%	5.0	Flu PR8 replic=8.5
CNC(=O)CSc1nnc(NC(=O)Nc2ccccc2)s1	/	-23.1%	/	/	/	/
COc1cccc(-c2cc(=O)c3cc(NC(=O)c4ccc(N(C)C)cc4)ccc3[nH]2)c1	0.2%	2.8%	12.6µM*	-15.9%	6.1%	1.7
N#Cc1ccccc1NC(=O)C(=O)NCC(c1cccnc1)N1CCN(c2ccccc2)CC1 (stereo unspecified)	/	3.7%	/	/	/	/
COc1ccc(C2Nc3ccccc3C(=O)N2Cc2ccco2)cc1COc1ccc(NC(C)=O)cc1 (stereo unspecified)	5.4%	-8.4%	12.6µM*	-16.4%	27.0%	9.6
COc1ccccc1-n1c(SCC(=O)NCc2ccc3c(c2)OCO3)nc2cc([N+](=O)[O-])ccc21	-2.2%	0.0%	12.6µM*	?	-18.1%	0.5
CCCCCC(C)NC(=S)NC(=O)c1cc(S(=O)(=O)N2CCOCC2)ccc1C (stereo unspecified)	0.3%	-10.5%	20µM*	-2.2%[2.32 µM]	0.1%	-37.1
Cc1ccc(C(=O)c2ccc(C)cc2)cc1	0.4%	3.3%	/	3.0%	-3.7%	/
Cc1[nH]c2ccc(-c3n[nH]c(=S)n3Cc3ccccc3)cc2c1C	-26.2%	?	7.0%	28.0%	-3.9%	/
COCCn1c(C(=O)N2CCCC2)cc2c1C[C@H]1CN(C(=O)c3ccccc3)[C@@](Cc3ccc(F)cc3)(C(=O)OC)[C@@H]21	-1.0%	0.9%	-28.1%	-2.3%	3.5%	/
CCN(CC)C(=O)CSC1=Nc2ccccc2C2=NC(c3ccccc3)C(=O)N12 (stereo unspecified)	-7.4%	2.4%	2.82µM*	0.0%	12.8%	-1.2
CCCCCC[C@@H](CCC)C(=O)O	/	0.0%	/	/	/	/
CN1CC[C@H](c2c(O)cc(O)c3c(=O)cc(-c4ccccc4Cl)oc23)[C@@H](O)C1	/	2.5%	/	/	/	/
O=C(CSc1ccc(-c2nc3ccccc3[nH]2)cn1)Nc1ccc(S(=O)(=O)N2CCCC2)cc1	-0.4%	-7.5%	14.1µM*	11.2%	-7.0%	9.3

Screens: PubChem BioAssay, National Center for Advancing Translational Sciences (NCATS)
